Source: the supplement of paper PMC6555819

These sequences were tested on PXR homodimer (NR concentration 270 nM) (assay: PBM binding z-score (relative to random genomic background probes); higher = stronger binding; sequences stand for … in GC…GCGATTGACAGCGTAGAATGAAGG).
In short: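 Binding z-scores were set against random background probes. The data came from custom Agilent 4×180K protein-binding microarrays carrying double-stranded probes with 34-nt variable regions, incubated 1 h with ligand-free nuclear receptor dimers. Partner-specific antibodies detected binding, and scanned fluorescence was regression-normalized.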

Row | Sequence | PBM binding z-score
1 | CCTAGTTGGTCAAGGTCACGCACGCTATAGGTAC | 2.27
2 | GATACAGGGTCATCTAGAGGCCAGAGTATGGAAA | 0.378
3 | AGTCAAAGTTCACTAGGTTACGTAAGATTCAGCT | 4.84
4 | CCAGACAGGTGAAAGGTAACTCACTCTGGTACGC | 0.186
5 | ATCTCTAGGTGAAAGTTCAGTGAATCCCGAGGAT | 1.57
6 | CAAACTAGGTCAAGGTCAAATTCGGTTTGTGCCA | 2.83
7 | CAAACTAGGTCACGAAAGGTCAAAATCGAATGAC | 3.06
8 | CCTACTGGGCCAAGGTCATTGACCAGTCAAAGCA | 1.37
9 | TTAACAAGGTGAAAGGTCGTTGATGCACGCCTTG | 0.791
10 | CCTGCTCGGTCAATGGTCAGCTAAAGCAGCTCGC | -0.933
11 | CGTCAAAGTTCAAGGTAATGTAACAGAAAGCAGC | 2.92
12 | CAAACTAGGTCAAAGGTCAAAGACGAGCCAACCA | 1.87
13 | CCTACTGGGCCATTGAGAGGTCATTGATCATATG | 2.03
14 | CCTGCTAGTTCATGGTCAGCTAATCTACAGTATG | 0.0644
15 | TCTAGTTCGTCACGGAGGTCACACACGACGGGTA | 2.64
16 | AGAATGAGGTTAGCAAAGATCAGGGAAACGCTTG | -0.147
17 | TAGCCTAGGTCATTCAGGGGCTAGTATAGAAAGC | -0.268
18 | ACTCGGAGGACAAAGGTAAGAGCTACGCCAGTGA | -0.386
19 | TCATATAGGTAATCAGGTGAAAGTCCGTAAGTTA | 0.68
20 | CCTACTGGGCCAAAGGTCATTGACTCCAATGCTC | 1.32

Row | Sequence | PBM binding z-score
21 | AAATGTAGGTTAAGGGTCATTCAGGTTGGTTCGC | 2.61
22 | GGAACTAGGGCAAAGTTGATAGCATCTGTCGACG | -0.423
23 | CAAACTAGGTCAAGGGGTCAAAGTCCGCTTCCCG | 1.78
24 | ATCGAAAGGTCGTGAGGTGAGTACACAGAAAGGC | 0.557
25 | CGAACTAGTTCAAGGACAGTGAATCTCCGCACGC | 0.308
26 | CCTGCTAGTTCAATGGTCAGCTAAAGCAGCTCGC | -0.0496
27 | ATATGTAGGTTAGCGGGGGTCATTCAGACTAGGC | 3.48
28 | CGTCCAAGGTCAGCAGGTGAGTGAAAGCGACGTG | 0.206
29 | TAGCCTCGGTCATTGGGCCAGTATAGTACGCATC | -0.977
30 | GCTAGTTGGTCAGTAAATGGTCACACACCGGTCG | -0.353
31 | AGACAAAGTTCAGGACGAGGTAACGTAAAGCACG | 0.806
32 | CGCACTAGGTCATTGACAGGACAGTGAATAGTAA | 0.54
33 | ATGGAAAGGTCGTGAGGTGAGTATACAGAAAGGC | 1.13
34 | ATATCTAGGTAAAAGTTCAGTGAATCCCGAGGAT | 1.9
35 | CCTACTGGGCCGAGGTCATTGATCAGTCAAAGCA | 2.49
36 | TTACCAAAGTGAAAGGTCGTTGATGCACGCCTTG | 0.329
37 | CCTAGTAGGTTATGGGGCATTCAGGCAACGGTGA | 0.02
38 | AGTCAAAGTTCATCTGGGTAACGTAAGATATGCT | 5.32
39 | TCTTGTAGATCAAAGGTCAAGAAAGCCGAAGCCT | 0.853
